Laboratory results taken from PubChem BioAssay AID504850 (National Center for Advancing Translational Sciences (NCATS), 2011).
The whole screen tested about 2,300 compounds, of which about 1,200 (52%) were called active. Inconclusive results (about 34%) are left out. The call rests on the fitted dose curve; in most records, active means well fitted inhibition curve with a large enough effect; inconclusive means small, poorly fitted or top-dose-only effect, or effect the other way; inactive means no such curve, though single readings can be large or run the other way. So high a share suggests a set chosen from earlier hits. The list shows a part of the results.

assay: Confirmation screen for delayed death inhibitors of the malarial parasite plastid, 48 hour incubation; further: nearly all actives have a fitted effect of over 65% in size; details: P. falciparum-infected erythrocytes, luciferase growth; series mostly up to 28.7 µM
In short: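 Erythrocytes infected with luciferase-expressing P. falciparum (2% hematocrit, 0.1% parasitemia) incubated with compounds 48 hours at 37 C, 5% CO2, in RPMI/Albumax. Growth inhibition scored as reduced luminescence after detection reagent.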
Potency means the concentration at half of the fitted maximal effect.

| SMILES | Potency |
| --- | --- |
| COC(=O)CSc1nc2c(c(-c3ccco3)c1C#N)CCCC2 | 12.6 µM (active) |
| COc1ccc(S(=O)(=O)N2CCCCCC2)cc1C(=O)N(C)CC(=O)Nc1cc(C)ccc1C | 7.94 µM (active) |
| CCOC(=O)C(=Cc1ccc(-n2cncn2)cc1)C(=O)OCC | 15.8 µM (active) |
| CCOc1ccc(CNC(=O)c2cc3oc4ccccc4c3n2C)cc1 | inactive |
| COc1cccc(N2CC(C(=O)Nc3nnc(SCCC4OCCO4)s3)CC2=O)c1 (centres undefined) | 12.6 µM (active) |
| COc1ccc(Cl)cc1NC(=O)C(=O)NCc1ccncc1 | inactive |
| O=C1c2ccccc2C(=Nc2ccccc2)C1c1cccc(Br)c1 (centres undefined) | 3.98 µM (active) |
| Cc1cc(=O)oc2ccc(OCC(=O)N3CCc4ccccc43)cc12 | 10 µM (active) |
| Clc1cccc(Cl)c1C[n+]1ccc2ccccc2c1 | 2.82 µM (active) |
| CO[C@H](C(=O)[C@@H](O)[C@@H](C)O)C1Cc2cc3cc(O[C@H]4C[C@@H](O[C@H]5C[C@@H](O)[C@H](O)[C@@H](C)O5)[C@@H](O)[C@@H](C)O4)c(C)c(O)c3c(O)c2C(=O)[C@H]1O[C@H]1C[C@@H](O[C@H]2C[C@@H](O[C@H]3C[C@](C)(O)[C@H](O)[C@@H](C)O3)[C@H](O)[C@@H](C)O2)[C@H](O)[C@@H](C)O1 (some centres undefined) | 0.562 µM (active) |
| CN(Cc1c(C(=O)N/N=C/c2cccc(O)c2)nnn1-c1nonc1N)c1ccccc1 | inactive |
| COc1cccc(NC(=O)c2ccc(CN3CCN(c4ccccc4)CC3)cc2)c1 | 15.8 µM (active) |
| CC(=O)c1ccccc1OCC(O)CN1CCN(C(c2ccccc2)c2ccccc2)CC1 (centres undefined) | 2.24 µM (active) |
| COc1ccc(/C=C2\CN(Cc3ccccc3)C/C(=C\c3ccc(OC)c(O)c3)C2=O)cc1O | 0.891 µM (active) |
| CC[C@@H](C(=O)[C@@H](C)[C@@H](O)[C@H](C)CCc1ccc(C)c(O)c1C(=O)O)[C@H]1O[C@](CC)([C@H]2CC[C@](O)(CC)[C@H](C)O2)C[C@@H]1C | 0.708 µM (active) |
| C=C1C(=O)O[C@@H]2[C@H]1CC[C@H](C)[C@]1(O)CCC(=O)[C@@]21C | 12.6 µM (active) |
| Cc1cccc(NC(=S)/N=C(\N)Nc2nc(C)c3ccccc3n2)c1 | 12.6 µM (active) |
| COC(=O)c1cc(=O)n(Cc2cccs2)c(=Nc2ccccc2)s1 | inactive |
| Cc1ccc(NC(=O)CN2C(=O)S/C(=C\c3ccccn3)C2=O)cc1C | inactive |
| CCOC(=O)c1c(S(=O)(=O)NCC(=O)Nc2cccc(C)c2C)c(C)n(C)c1C | inactive |
| C/C(=N\NC(=O)c1ccc(Cl)c(Cl)c1)c1ccc(Br)s1 | 3.55 µM (active) |
| CCCC1O[C@@H]2CC3C4CCC5=CC(=O)C=C[C@]5(C)C4C(OC(C)=O)C[C@]3(C)[C@]2(C(=O)COC(C)=O)O1 (some centres undefined) | 7.08 µM (active) |
| COc1ccc(/C=N/NC(=O)c2cc(-c3ccccc3)nc3ccccc23)cc1O | inactive |
| CCc1c(C(=O)NC2CCCc3ccccc32)[nH]c(C)c1C(C)=O (centres undefined) | inactive |
| COC(=O)C1C(=O)C2=C(CC1C)NC(C)=C(C(=O)OCCOc1ccccc1)C2c1ccc(C)o1 (centres undefined) | 14.1 µM (active) |
| COc1cc(/C=C/C(=O)NC(=O)c2ccccc2O)ccc1OC(C)=O | 10 µM (active) |
| COc1ccccc1CNC(=O)CN1C(=O)NC(c2ccccc2)(c2ccc(C)c(C)c2)C1=O (centres undefined) | 12.6 µM (active) |

| SMILES | Potency |
| --- | --- |
| CC[C@]1([C@H]2O[C@@H]([C@@H]3O[C@](O)(CO)[C@@H](C)C[C@H]3C)C[C@H]2C)CC[C@@H]([C@]2(C)CC[C@@]3(C[C@@H](O)[C@@H](C)[C@@H]([C@H](C)[C@H](OC)[C@H](C)C(=O)O)O3)O2)O1 | 0.141 µM (active) |
| O=[N+]([O-])c1c(Nc2ccccc2O)cc(Cl)c2nonc12 | 5.62 µM (active) |
| O=C1/C(=C/c2ccccc2F)SC(=S)N1CC(=O)N1CCCCC1c1cccnc1 (centres undefined) | 14.1 µM (active) |
| COCCN1CCCC(CNCc2cn(C)nc2-c2ccc(Oc3ccccc3)cc2)C1 (centres undefined) | 7.94 µM (active) |
| CC(=O)N1CCc2cc(S(=O)(=O)NCCC(=O)N3CCN(c4ccccn4)CC3)ccc21 | 11.2 µM (active) |
| O=C(NC1CCS(=O)(=O)C1)/C(=C\c1ccc(F)cc1)NC(=O)c1ccccc1 (centres undefined) | 15.8 µM (active) |
| COc1ccc(C(=O)NCC(=O)N/N=C(C)\C=C\c2ccccc2)cc1OC | inactive |
| CCCOc1ccccc1/C=C1\SC(N2CCCCC2)=NC1=O | 11.2 µM (active) |
| CCOc1ccc(S(=O)(=O)N2CCOCC2)cc1NC(=O)CN1C(=O)NC(CC)(c2ccccc2)C1=O (centres undefined) | 12.6 µM (active) |
| CCOC(=O)C1CCCN(Cc2ccc(OCc3ccccc3)c(OC)c2)C1 (centres undefined) | 14.1 µM (active) |
| OC1CCN(c2c3c(nc4cc(-c5ccc(Cl)cc5)nn24)CCC3)CC1 | 7.08 µM (active) |
| O=C(CSc1nc2cc([N+](=O)[O-])ccc2n1-c1ccccc1)NCc1ccc2c(c1)OCO2 | 11.2 µM (active) |
| Cc1ccc(CN2CCC(CNS(=O)(=O)c3ccc(-c4ccc(=O)[nH]n4)s3)CC2)cc1 | 5.01 µM (active) |
| CC1=C(C(=O)NC2CC(C)(C)Cc3c2cnn3-c2ccc(C)cc2)OCCO1 (centres undefined) | 12.6 µM (active) |
| COc1ccc(NC(=O)c2cc([N+](=O)[O-])ccc2N2CCN(C)CC2)cc1 | inactive |
| CCCCN(CCCNC(=O)c1ccc(CS(=O)(=O)c2ccc(OC)cc2)o1)Cc1ccccc1 | 12.6 µM (active) |
| COC(=O)CCC(=O)OC1(C)C(=O)C=C2C=C(C3CC3)N(CCCOC(C)C)C=C2C1=O (centres undefined) | 2 µM (active) |
| CCC1S/C(=N/N=C/c2ccco2)N(Cc2ccccc2)C1=O (centres undefined) | 14.1 µM (active) |
| Fc1ccccc1N1CCN(c2ncnc3nc[nH]c23)CC1 | inactive |
| CCN1CCCC1CNC(=O)c1ccc2c(c1)N(Cc1ccccc1F)C(=O)c1ccccc1S2(=O)=O (centres undefined) | 5.01 µM (active) |
| CCCCCCCn1c(=O)c(C(=O)OC)c(N)c2ccccc21 | 12.6 µM (active) |
| COc1ccc2c(c1)c(CC(=O)Nc1nnc(C3CC3)s1)c(C)n2C(=O)c1ccc(Cl)cc1 | 14.1 µM (active) |
| O=C(/C=C/c1ccncc1)c1ccc(NC(=O)c2ccccc2F)cc1 | 12.6 µM (active) |
| Cc1cccc(N(Cc2ccccc2)C(=O)CN2C(=O)NC3(CCCCC3C)C2=O)c1 (centres undefined) | 12.6 µM (active) |
| O=C1/C(=C/c2ccc(Cl)cc2)SC(=S)N1CCC(=O)N1CCCCC1CCO (centres undefined) | 15.8 µM (active) |
| CCN1CCN(c2ccc(S(=O)(=O)N3CCCCC3)cc2NC(=O)COc2cc(C)ccc2Cl)CC1 | 14.1 µM (active) |
| CCOC(=O)c1c(C)[nH]c(C(=O)Nc2cc(OCC)c(N3CCOCC3)cc2OCC)c1C | 2.51 µM (active) |
